Screens deposited in PubChem by The Scripps Research Institute Molecular Screening Center.
Compounds with a hit are over-represented: about 1.7% of the library has one in this group of screens.
EBNA-1 inh – blocks EBNA-1 binding to DNA. EBNA-1 DNA binding, fluorescence polarization. inhibition, % at 14.8 µM. hit rate 0.34% among 300,000. AID 1950; in the data active = inhibition above about 28%
PAD4 inh – blocks human protein arginine deiminase 4; recombinant PAD4, RCA probe fluorescence polarization; inhibition, % at 6.36 µM; AID 485272; Q9UM07; hit rate 0.41% among 330,000;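 active = percent inhibition above a cutoff equal to the mean of all tested compounds plus 3 SD, cut at about 15% in these data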;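 also: 0% = PAD4 with RCA probe and DMSO and 100% = probe without PAD4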
GSTO1 inh – blocks human GSTO1 in RBBP9 counter-screen; P78417; recombinant GSTO1, activity-based probe fluorescence polarization; inhibition, % at 5.96 µM; hit rate 1.1% among 300,000;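 active = inhibition above the campaign mean inhibition plus 3 SD, cut at about 35% in these data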;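 also: 0% = GSTO1-1 with DMSO and 100% = wells lacking GSTO1-1 enzyme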
Target sequence (P78417 whole entry, looked up): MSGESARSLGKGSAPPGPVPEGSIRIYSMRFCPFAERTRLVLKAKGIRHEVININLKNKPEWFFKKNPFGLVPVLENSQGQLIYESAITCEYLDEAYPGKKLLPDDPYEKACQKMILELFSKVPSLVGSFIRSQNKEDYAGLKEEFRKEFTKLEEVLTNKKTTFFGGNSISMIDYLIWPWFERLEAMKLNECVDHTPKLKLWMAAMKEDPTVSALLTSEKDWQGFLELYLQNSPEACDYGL
ZTA DNA inh – counter-screen for EBNA-1 inhibitors: inhibitors of Epstein-Barr virus ZTA; P03206; ZTA-DNA binding, fluorescence polarization; inhibition, % at 11 µM; hit rate 0.15% among 320,000; AID 2234; in the data active = inhibition above about 33%
LYPLA2 inh – LYPLA2 (human) inhibition in PME1 counter-screen | AID 2177 | inhibition, % at 5.9 µM | hit rate 0.38% among 320,000 | recombinant LYPLA2, FP-Rh probe fluorescence polarization;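 active = inhibition above the screen-wide mean plus 3 SD, limit set per campaign, cut at about 26% in these data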;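 also: 0% = LYPLA2 with DMSO and 100% = wells lacking LYPLA2 enzyme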
Target sequence (O95372 whole entry, looked up): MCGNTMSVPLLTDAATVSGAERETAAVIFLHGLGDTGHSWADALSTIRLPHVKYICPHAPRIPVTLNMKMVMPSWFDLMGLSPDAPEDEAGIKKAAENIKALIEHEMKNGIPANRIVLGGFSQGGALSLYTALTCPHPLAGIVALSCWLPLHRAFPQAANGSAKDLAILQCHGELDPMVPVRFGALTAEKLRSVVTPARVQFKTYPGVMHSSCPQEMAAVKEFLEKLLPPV
LYPLA1 inh – blocks human lysophospholipase 1, a PME1 counter-screen. inhibition, % at 5.9 µM. AID 2174. recombinant LYPLA1, FP-Rh probe fluorescence polarization. hit rate 0.16% among 320,000;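 active = inhibition above the mean of all tested compounds plus 3 SD, set per campaign, cut at about 14% in these data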;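 also: inhibitors block serine hydrolase probe labeling of LYPLA1 so polarization falls; 0% = enzyme with DMSO and 100% = wells lacking LYPLA1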
Numbers without * were called inactive; nt = not tested or not shown.

SMILES	EBNA-1 inh	PAD4 inh	GSTO1 inh	ZTA DNA inh	LYPLA2 inh	LYPLA1 inh
O=S(=O)(c1cnc(Cl)c(Br)c1)N1CCc2ccccc21	4	1	45*	4	5	1
Cc1ccc(-n2nc(C)c3c2OC(N)=C(C#N)C3c2ccccc2F)cc1 (stereo not drawn)	-3	6	17	1	2	-3
CC(C)N1CC=C2C(C#N)=C(N)C(C#N)(C#N)[C@H](c3ccoc3)[C@H]2C1	5	49*	64*	-23	4	5
c1coc(C2Nc3cccc4cccc(c34)N2)c1	2	-3	50*	-9	-2	-8
Cc1c(O)ccc2cc(S(=O)(=O)c3ccccc3)c(=O)oc12	-15	0	1	-9	-9	-5
COC/C=C/C1=CC2=CC(=O)C(C)(OC(=O)c3ccco3)C(=O)C2=CO1 (stereo not drawn)	13	24*	36*	29	-3	10
COc1cccc(NC2c3ccccc3C(=O)N2Cc2ccccc2Cl)c1 (stereo not drawn)	8	-1	-2	-18	2	-2
Cc1ccc(N(CC(=O)N/N=C/c2cccc(Br)c2)S(C)(=O)=O)cc1	-8	6	-1	8	-5	-2
O=C(NS(=O)(=O)Nc1ccc(Br)cn1)c1c[nH]c2ccccc12	0	2	5	-6	2	1
COc1cc(NC(=O)COC(=O)/C=C/c2ccc(OC)c(OC)c2)cc(OC)c1	2	4	0	-8	-1	-4
Cc1ccc(/C=C/C(=O)N2CCCC(C(N)=O)C2)o1 (stereo not drawn)	6	1	-4	11	5	1
COc1cc(C(=O)OCC(=O)Nc2cc(C)on2)ccc1OCc1ccccc1Cl	-3	-4	0	-8	-6	-2
Cc1noc(NS(=O)(=O)c2ccc(NC(=O)c3cc(=O)c4ccccc4o3)cc2)c1C	1	-1	4	8	4	2
COc1cc(/C=C2\CCc3c2nc2ccccc2c3C(=O)O)cc(OC)c1OC	0	4	35*	-3	3	-5
O=C(OCc1ccccc1)Oc1cncc(C(=O)O)c1	-5	-1	35*	-8	4	1
O=C(COC(=O)c1ccccn1)NCCc1ccc(Cl)cc1	nt	2	nt	nt	nt	nt
C#CCOCCOCCOCCNc1nc(N2CCN(C(=O)CCCCCCCCCCNC(=O)[C@H]([C@@H](C)CC)n3cc(CCCCCN)nn3)CC2)nc(N2CCN(C(=O)CCCCCCCCCCNC(=O)[C@@H]([C@H](C)CC)n3cc(CCCCCN)nn3)CC2)n1	-5	-4	2	65*	57*	7
O=C(COc1cccnc1[N+](=O)[O-])c1ccc(Cl)s1	-2	-4	35*	11	2	-3
O=C(NNc1ccccc1[N+](=O)[O-])Nc1ccc(F)cc1	10	0	8	16	17	-2
CC(C)CNC(=O)NC(=O)COC(=O)c1cc(F)cc(F)c1	88*	2	3	6	4	-3
Cc1ccc(S(=O)(=O)N2CCOCC2)cc1-c1n[nH]c(=S)n1-c1ccccc1	nt	-3	nt	13	-1	-3
O=C(Nc1ccc(S(=O)(=O)NCc2ccccc2)cc1)c1ccc(Br)o1	-4	-7	-11	3	-6	-5
NC1=CC(=O)c2cccc3cccc1c23	-8	15*	24	-8	14	6
CCC(=O)OC1(C)C(=O)C2=COC(c3ccc(OC)cc3)=CC2=C(Br)C1=O (stereo not drawn)	0	-10	33	-3	-1	2
Oc1ccc(-c2cn3ccccc3n2)cc1	-2	-5	-3	-8	-1	-1
SMILES	EBNA-1 inh	PAD4 inh	GSTO1 inh	ZTA DNA inh	LYPLA2 inh	LYPLA1 inh
COc1ccc(-c2noc(CNS(=O)(=O)c3ccc(NC(C)=O)cc3)n2)cc1	-20	0	37*	5	-3	-4
COc1ccc(C(=O)NC(=S)NCc2cccnc2)cc1OC	5	-3	5	3	-1	-1
CCOC(=O)C1(Cc2cccc(F)c2)CCN(Cc2cnn(CC)c2C)CC1	1	-2	-5	-6	4	-2
O=C(CSc1nnc(-c2cnccn2)n1Cc1ccco1)c1ccc2ccccc2c1	4	-4	38*	6	0	-5
CC1CCCCN1S(=O)(=O)c1cnc(Cl)c(Br)c1 (stereo not drawn)	-7	-4	71*	-13	1	2
C#CCOCCOCCOCCNc1nc(N2CCOCC2)nc(N2CCN(C(=O)CCCCCCCCCCNC(=O)[C@@H]([C@H](C)CC)n3cc(CCCCCN)nn3)CC2)n1	-3	-3	2	2	9	-2
C/C(N)=C(/C#N)C(=O)CSc1nnc(COc2cc(C)ccc2C)o1	38*	-3	-2	53*	-7	-4
CN(C)/C=N/NC(=O)c1ccccc1	-8	-6	-4	15	-5	-4
NC(=O)c1ccsc1NC(=O)COC(=O)CCOc1ccccc1	2	-3	13	6	3	0
CSc1ccccc1NC(=O)C1CCN(S(C)(=O)=O)CC1	-11	-2	35*	5	3	0
COC(=O)CCCC1=CC2=CC(=O)C(C)(OC(=O)c3ccc(Cl)nc3)C(=O)C2=CO1 (stereo not drawn)	3	5	35*	5	4	1
CC(NC(=O)Cn1cccc1C(=O)c1ccccc1)c1ccc2c(c1)OCCO2 (stereo not drawn)	2	-3	21	-7	-3	-2
Cc1ccc(N(CC2CO2)S(=O)(=O)c2ccc(C)cc2)cc1 (stereo not drawn)	-1	1	74*	6	-3	-1
CCOc1ccc(-n2c(SCC(=O)Nc3nccs3)nc3c(c2=O)SCC3)cc1	12	-1	9	-7	-3	0
Clc1ccc(-c2nnc(C3CC3)o2)cc1	8	3	11	-11	10	5
CC(NC(=O)C12CC3CC(CC(C3)C1)C2)c1ccc(F)cc1 (stereo not drawn)	-5	-3	1	0	-7	0
O=c1oc2ccccc2cc1-c1nc2ccccc2o1	0	1	9	-7	0	-2
COC/C=C/C1=CC2=CC(=O)C(C)(O)C(=O)C2=CO1 (stereo not drawn)	-5	1	42*	13	2	-3
CCN(CC)CCCNC(=O)c1[nH]c2ccccc2c1Sc1ccc(Cl)cc1	9	-1	-2	11	-2	-1
O=C(NCc1cccs1)C1CCCN1C(=O)Nc1ccccc1Cl (stereo not drawn)	10	0	1	17	4	1
COC/C=C/C1=CC2=CC(=O)C(C)(OC(=O)c3cnc4ccccc4n3)C(=O)C2=CN1CCc1ccccn1 (stereo not drawn)	6	34*	-12	10	-5	5
Cc1ccoc1C(=O)NCCCNC(=O)c1occc1C	8	-14	35*	7	-3	-2
